Source: PubChem BioAssay AID1240 (Sanford-Burnham Center for Chemical Genomics, 2008)
The whole screen tested about 50,000 compounds, of which about 800 (1.6%) showed an effect of 50% or more. The entries come from a sample that favours strong results as a whole.

What follows are molecules tested against Bcl-2-like protein 10 (Homo sapiens) (UniProt Q9HD36) (assay: Phenotype converters, Bcl-B/TR3 peptide binding displacement, primary biochemical FP (AID 1240;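 further: 0% = Bcl-B with tracer peptide and DMSO and 100% = tracer peptide lacking Bcl-B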)). Conditions: GST-Bcl-B / FITC-TR3 peptide fluorescence polarization; stronger effect = higher value; compound at 3.75 mg/L.
Chain of Bcl-2-like protein 10 (Homo sapiens) (Q9HD36 whole entry, looked up): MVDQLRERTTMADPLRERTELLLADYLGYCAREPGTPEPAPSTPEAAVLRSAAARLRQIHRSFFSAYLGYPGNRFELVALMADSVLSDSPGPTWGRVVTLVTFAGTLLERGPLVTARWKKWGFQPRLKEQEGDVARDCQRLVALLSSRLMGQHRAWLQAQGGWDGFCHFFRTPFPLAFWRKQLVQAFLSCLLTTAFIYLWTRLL
In the case of `O=[N+]([O-])N=C1NC(OCc2ccccc2)C(OCc2ccccc2)N1` (stereo unspecified), the displacement is reported as 1.4%. With `O=c1[nH]c(=O)n(-c2ccccc2)c(O)c1N=Nc1ccc(Br)cc1` the displacement was 120%. Work on `COc1ccccc1-n1c(/C=C/c2ccccc2O)nc2ccccc2c1=O` yielded a displacement of -6%. For `O=c1[nH]c(=O)n(Cc2ccccc2)c(O)c1C=C1C=Nc2ccccc21`, the displacement was 8.6%. For `O=c1c2ccccc2nc(-c2ccccc2F)n1-c1cccc(Cl)c1`, the displacement was -2.3%. With `CCC1CN(C)CCC1(O)c1ccccc1` (stereo unspecified) the displacement was -6.1%. `Cc1cc(C=C2C(=O)NC(=S)NC2=O)c(C)n1-c1ccc(F)cc1` was tested, and the displacement was 3.8%. `Cc1ccc(N2C(=O)NC(=O)/C(=C\c3ccccc3OCc3ccc(C(=O)O)cc3)C2=O)cc1` gave a displacement of -9.2%. Work on `O=C1NC(=O)N(Cc2ccccc2)C(=O)/C1=C/c1ccc2c(c1)OCO2` yielded a displacement of 13.8%. `O=C(O)Cn1cc(/C=C2\C(=O)NC(=O)N(c3ccc(Cl)cc3)C2=O)c2ccccc21` showed a displacement of -16.9%. For `O=C1NC(=O)C(=Cc2ccc3c(c2)OCO3)C(=O)N1`, the displacement was 0.3%. Molecule `COc1ccccc1-n1c(/C=C/c2ccc(O)c(O)c2)nc2ccccc2c1=O` has a displacement of -24.6%. `CCn1cc(C=C2C(=O)NC(=S)NC2=O)c2ccccc21` was tested, and the displacement was 136%. In the case of `CCC(C)N1CCN(C(=O)COc2ccc(Cl)cc2)CC1` (stereo unspecified), the displacement is reported as 9.2%. Molecule `COc1ccc(OC)c(N2C(=O)CC(=O)NC2=O)c1` has a displacement of -5.1%. `COc1cccc(-n2c(/C=C/c3ccco3)nc3ccccc3c2=O)c1` was tested, and the displacement was 106%. For `COc1ccccc1CN1CCN(Cc2ccccc2F)CC1`, the displacement was -5.2%. In the case of `CN1C(=O)NC(=O)/C(=C\c2ccc([N+](=O)[O-])o2)C1=O`, the displacement is reported as 17.3%. Work on `CCn1cc(C=C2C(=O)NC(=O)NC2=O)c2ccccc21` yielded a displacement of 12.6%. Work on `Cc1cc(/C=C2\C(=O)NC(=O)N(C)C2=O)c(C)n1-c1ccc2c(c1)OCO2` yielded a displacement of 107%. With `C=CCn1cc(C=C2C(=O)NC(=O)NC2=O)c2ccccc21` the displacement was 16.3%. Molecule `COc1cccc(-n2c(/C=C/c3ccc(O)c(O)c3)nc3ccccc3c2=O)c1` has a displacement of 27.7%. For `Clc1ccccc1CNCCc1c[nH]c2ccccc12`, the displacement was 2%. Molecule `O=C(Nc1ccc(Cl)c(-c2nc3ncccc3o2)c1)c1cccc(OCc2ccccc2)c1` has a displacement of -2.6%. With `COC(=O)N1[C@H](c2ccccc2)[C@@H]1c1ccccc1` the displacement was 11.9%. `Cn1cc(/C=C2\C(=O)NC(=O)N(Cc3ccccc3)C2=O)c2ccccc21` gave a displacement of 99.3%. Work on `COc1ccc(N2C(=O)NC(=O)/C(=C/c3cn(CC(=O)Nc4ccccc4)c4ccccc34)C2=O)cc1` yielded a displacement of 88.8%. Work on `Cc1ccc(NC(=O)C2C(C)(C)C2(C)C)cc1C` yielded a displacement of 6.9%. Work on `Cc1ccc(-n2c(/C=C/c3ccc(O)c(O)c3)nc3ccccc3c2=O)cc1` yielded a displacement of 54.7%. `CN1C(=O)C(=Cc2ccccc2Cl)C(=O)N(C)C1=O` was tested, and the displacement was -0.3%. For `O=c1[nH]c2ccccc2c(=O)n1-c1ccccc1`, the displacement was -12.7%. Work on `COC(=O)COc1ccc(/C=C2\C(=O)NC(=S)N(c3ccc(C)cc3)C2=O)cc1OC` yielded a displacement of -13.5%. `Cc1ccc(-n2c(C)cc(/C=C3/C(=O)NC(=O)N(C)C3=O)c2C)cc1` was tested, and the displacement was -10.4%. `O=C1NC(=O)C(=Cc2ccc(N3CCOCC3)cc2)C(=O)N1` gave a displacement of 78.9%. Work on `O/N=C1/C(=C/c2ccccc2)N2CCC1CC2` yielded a displacement of 10.6%. In the case of `O=C1NC(=O)C(=Cc2ccccc2)C(=O)N1`, the displacement is reported as -4.2%. In the case of `COc1ccccc1OCCn1cc(C=C2C(=O)NC(=O)NC2=O)c2ccccc21`, the displacement is reported as 38.7%. `COc1ccc(OC)c(-n2c(O)c(C=C3C=Nc4ccccc43)c(=O)[nH]c2=O)c1` was tested, and the displacement was 118%. Work on `CCOC(=O)c1ccc2c(c1)n(Cc1ccccc1)c(C)[n+]2CC` yielded a displacement of -14.9%. In the case of `Cc1cc(C=C2C(=O)NC(=S)NC2=O)c(C)n1-c1ccc(Cl)cc1`, the displacement is reported as 36.9%. In the case of `COc1cccc(N2C(=O)CC(=O)NC2=O)c1`, the displacement is reported as -8.2%. With `Cc1cc(C=C2C(=O)NC(=S)NC2=O)c(C)n1-c1ccccc1` the displacement was 104%. Molecule `CC(C(=O)c1ccc(Cl)cc1Cl)n1cncn1` (stereo unspecified) has a displacement of -2.3%. `O=c1c2ccccc2[nH]c(=S)n1-c1ccccc1` gave a displacement of -9.7%. With `Nc1ccc(Br)cc1C(=O)c1ccc(Cl)cc1Cl` the displacement was 10%. `O=[N+]([O-])c1ccc(CCNC2CCCCC2)cc1` was tested, and the displacement was 3.9%. Work on `COc1ccc(OCC(=O)Nc2ccc(Br)cc2C(=O)c2ccccc2)cc1` yielded a displacement of -8.4%. For `CCc1ccc(/C=C2/C(=O)NC(=O)N(c3ccc(OC)cc3)C2=O)cc1`, the displacement was -18.1%. `O=C1NC(=O)N(Cc2ccccc2)C(=O)/C1=C\C=C\c1ccco1` was tested, and the displacement was 11.3%. For `CN1C(=O)NC(=O)/C(=C/c2cn(C)c3ccccc23)C1=O`, the displacement was 108%. Molecule `COc1ccc(Br)cc1CN1CCN(C(=O)COc2ccccc2)CC1` has a displacement of 2.5%. With `CN1C(=O)NC(=O)/C(=C/c2ccc(I)o2)C1=O` the displacement was 9.2%. Molecule `O=c1c2ccccc2nc(/C=C/c2ccc(O)c(O)c2)n1-c1ccccc1` has a displacement of 1.9%. `COc1ccccc1-n1c(/C=C/c2ccc(O)cc2)nc2ccccc2c1=O` gave a displacement of 119%. `C=CCc1cc(/C=C2\C(=O)NC(=O)N(c3cc(C)cc(C)c3)C2=O)cc(OC)c1O` showed a displacement of -5.3%. Work on `CCOc1ccc(N2C(=O)/C(=C/c3cc(Cl)ccc3O)C(=O)NC2=S)cc1` yielded a displacement of 0.4%. In the case of `COC(=O)C1C2C(=O)N(c3ccc([N+](=O)[O-])cc3)C(=O)C12c1ccc(C)cc1` (stereo unspecified), the displacement is reported as -32.2%. With `O=C1NC(=S)N(c2ccc(Br)cc2)C(=O)/C1=C/c1ccc(-c2ccccc2C(=O)O)o1` the displacement was 19.2%. With `COc1ccc(-c2ccc(C=C3C(=O)NC(=S)NC3=O)o2)c([N+](=O)[O-])c1` the displacement was 34.1%. Work on `O=C(CNS(=O)(=O)c1ccccc1)Nc1ccc(Br)cc1C(=O)c1ccccc1` yielded a displacement of 12%. For `CN1C(=O)NC(=O)/C(=C\c2ccc(C(=O)O)cc2)C1=O`, the displacement was 1.8%. Molecule `CCNc1cc2oc(=O)cc(C(F)(F)F)c2cc1C` has a displacement of 105%. Work on `O=Cc1cn(Cc2ccc(Br)cc2)c2ccccc12` yielded a displacement of 0.2%. With `Cc1ccc(N2C(=O)NC(=O)/C(=C\c3cn(CC(=O)O)c4ccccc34)C2=O)cc1` the displacement was 183%. In the case of `Cc1cc(/C=C2/C(=O)NC(=O)N(C)C2=O)c(C)n1-c1ccccc1`, the displacement is reported as 49.3%. Work on `COc1ccccc1-n1c(/C=C/c2ccco2)nc2ccccc2c1=O` yielded a displacement of -36%. Work on `O=C(CF)NC(Nc1ccc(Br)cc1)C(Cl)(Cl)Cl` (stereo unspecified) yielded a displacement of 8.3%. Work on `COc1ccc(-n2c(/C=C/c3ccco3)nc3ccccc3c2=O)cc1` yielded a displacement of -27.1%. With `CCOc1cc(C)cc2oc(=O)c3c(c12)CCC3` the displacement was -1.5%. `O=Cc1cn(Cc2cccc3ccccc23)c2ccccc12` showed a displacement of -2.4%. Molecule `CN1C(=O)C(=Cc2cn(Cc3ccc(F)cc3)c3ccccc23)C(=O)N(C)C1=O` has a displacement of 138%.
